Only some compounds are listed: those with a hit (about 5.7% of all), similar ones and a draw of the others.
ClpP mod: qHTS Assay for Activators of ClpP. AID 651965, 2013. ATP-dependent Clp protease proteolytic subunit (Bacillus subtilis (strain 168)), P80244. Potency, µM (top dose mostly 57.5 µM), for inactives: at the highest dose activity change, negative = active. purified B. subtilis ClpP, FRET peptide cleavage, 20 min. actives 1.9% (n = 340,000); active means well fitted falling curve with a large enough effect; inconclusive means small, poorly fitted or top-dose-only effect; inactive means no such curve, though single readings can be large or run the other way; further: potency means the concentration at half of the fitted maximal effect; the source files actives as falling curves though it sought activators and does not explain the sign; nearly all actives have a fitted effect of over 65% in size
Target sequence (P80244 whole entry, looked up): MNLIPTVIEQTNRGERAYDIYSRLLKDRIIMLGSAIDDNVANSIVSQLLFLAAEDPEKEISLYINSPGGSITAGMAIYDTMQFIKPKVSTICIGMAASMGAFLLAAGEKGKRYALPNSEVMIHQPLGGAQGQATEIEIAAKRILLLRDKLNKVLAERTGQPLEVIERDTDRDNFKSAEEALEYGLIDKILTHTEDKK
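ClpP 10 microg/mL final, pH 8 Tris/KCl buffer with BSA, glycerol, Tween-20; compound pinned in; FRET-FV substrate; RT 20 min; Ex320/Em430; ΔFRET vs ADEP 5.8 microM, DMSO, no enzyme.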
GLP1R ag: activates the human GLP-1 receptor. P43220. HEK293 GLP-1R CRE-luciferase, luminescence, 4-6 h; cells express a hypersensitive GLP-1R form. Potency, µM (highest dose often 45.6 µM), without a hit: top-dose activation, usual class: activators. actives 0.007% (n = 380,000); further: potency means the concentration at half of the fitted maximal effect; % of control where 0% means no effect
Target sequence (P43220 whole entry, looked up): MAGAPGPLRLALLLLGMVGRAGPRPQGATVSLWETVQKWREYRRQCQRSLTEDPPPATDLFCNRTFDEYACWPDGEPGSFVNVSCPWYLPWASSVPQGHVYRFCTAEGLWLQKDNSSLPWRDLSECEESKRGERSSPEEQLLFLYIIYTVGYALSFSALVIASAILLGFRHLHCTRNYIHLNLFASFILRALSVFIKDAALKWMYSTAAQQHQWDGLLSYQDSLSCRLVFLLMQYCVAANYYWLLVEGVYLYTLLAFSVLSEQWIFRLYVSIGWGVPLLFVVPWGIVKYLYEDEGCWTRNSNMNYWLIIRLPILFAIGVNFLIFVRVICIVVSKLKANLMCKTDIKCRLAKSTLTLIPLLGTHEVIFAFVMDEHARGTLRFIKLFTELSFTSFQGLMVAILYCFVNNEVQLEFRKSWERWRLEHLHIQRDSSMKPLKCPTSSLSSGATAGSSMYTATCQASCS
HEK293 tox: cytotoxicity in counter-screen for GLP-1R inverse agonists; HEK293 cAMP-luciferase reporter cells, luminescence, 24 h; actives 0.13% (n = 410,000); Potency, µM (titrated, usually from 38.3 µM), inactives show at the highest dose activity change, negative = inhibition, usual class: inhibitors;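 further: loss of luciferase light is scored as toxicity; potency means the concentration at half of the fitted maximal effect; on the % scale 0 is the no-effect control and ±100 the full control effect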
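1536-well qHTS counterscreen of the MLSMR; 200 cells/uL, 12 h pre-incubation, 23 nL cpd, 24 h at 37 deg C 5% CO2, luciferase detection reagent, 12 min RT, luminescence. Inhibition = undesired.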
GLP-1R inv ag: acts as inverse agonist at human GLP-1 receptor | P43220 | HEK293 GLP-1R CRE-luciferase, luminescence, 24 h; GLP-1R form is constitutively active | Potency, µM (titrated, usually from 38.3 µM), inactives show at the top dose activity change, negative = inhibition, usual class: inhibitors | actives 1.6% (n = 410,000) | AID 624417; further: potency means the concentration at half of the fitted maximal effect; on the % scale 0 is the no-effect control and ±100 the full control effect; nearly all actives have a fitted effect of over 55% in size
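Stable HEK293 clone (constitutively active GLP-1R + cAMP-response luciferase); 200 cells/uL plated, 12 h pre-culture, compound 24 hr, 37 deg C/5% CO2; detection reagent 12 min RT; luminescence.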
DRD3 agonist: D3 dopamine receptor (human) agonism. actives 0.58% (n = 410,000). P35462. D3R DiscoveRx beta-arrestin cells, luminescence, 90 min. max activation, %; in the data active means max activation above about 30%; further: 0% is about no effect
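Agonist mode: compounds and dopamine controls were applied to plated cells for 90 min at 37 degrees C after an overnight attachment at 1500 cells/well. Luminescent read-out followed 30 - 60 minutes at room temperature with DiscoveRx detection reagent.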
D3 antag: blocks the human D3 dopamine receptor. P35462. D3R cells, DiscoveRx beta-arrestin luminescence, antagonist mode; stronger effect = lower value. max response, negative = inhibition, %. actives 2.5% (n = 360,000). AID 652054; in the data active means max response below about -50%; inconclusive means no clear call, values can overlap the other calls; further: on the % scale 0 is the no-effect control and ±100 the full control effect
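Cells expressing the human receptor were seeded at 1500 cells/well, incubated overnight at 37 degrees C in 5% CO2, then exposed to library compounds with dopamine controls for 90 minutes at 37 degrees C before luminescent detection.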
Numbers without * were called inactive; ! = not active in a repeat. Unless noted, the call rests on the fitted dose curve; in most records, active means well fitted curve in the direction sought with a large enough effect; inconclusive means small, poorly fitted or top-dose-only effect, or another doubt; inactive means no such curve, though single readings can be large; an effect the other way counts as inactive or inconclusive.

For Clc1cccc(CN2CCc3c([nH]c4ccccc34)C2)c1 the results were GLP1R ag -1%, HEK293 tox inconclusive, GLP-1R inv ag inconclusive, DRD3 agonist -21 and D3 antag -59*.
Screening O=C(CN1CCC(C(=O)c2ccc(F)cc2)CC1)NCc1ccccc1F returned ClpP mod 0%, GLP1R ag 7%, HEK293 tox 6%, GLP-1R inv ag inconclusive, DRD3 agonist -25 and D3 antag -79*.
For O=C(CN1C(=O)COc2ccc(S(=O)(=O)NC3CCCC3)cc21)NCc1ccc(Cl)cc1 the results were ClpP mod 1%, HEK293 tox -6%, GLP-1R inv ag -29% and DRD3 agonist -11.
CC(C)C(NS(=O)(=O)c1c(Cl)cccc1Cl)C(=O)OCC(=O)c1c[nH]c2ccccc12 (configuration not stated) was read as ClpP mod -3%, GLP1R ag -28%, HEK293 tox -5%, GLP-1R inv ag inconclusive, DRD3 agonist 3 and D3 antag 2.
Screening CC[C@H]1OC(=O)[C@H](C)C(=O)[C@H](C)[C@@H](O[C@@H]2O[C@H](C)C[C@H](N(C)C)[C@H]2O)[C@](C)(OC)C[C@@H](C)C(=O)[C@H](C)[C@H]2N(CCCCn3cnc(-c4cccnc4)c3)C(=O)O[C@]12C returned DRD3 agonist -5.
CC(C)(C)NC(=O)c1ccc(Sc2ccccc2)c([N+](=O)[O-])c1 was read as ClpP mod 1%, GLP1R ag 7%, HEK293 tox -11%, GLP-1R inv ag inconclusive, DRD3 agonist -4 and D3 antag -50*.
`CCCS(=O)(=O)N1CC(=O)N(c2cccc(Cl)c2)C(C)(C(=O)NC2CCCCC2)C1` (configuration not stated) gave ClpP mod -1%, HEK293 tox -1%, GLP-1R inv ag 15% and DRD3 agonist -9.
`Cc1cc(C(C)(C)C)c(O)c(C)c1CC1=NCCN1` gave ClpP mod 0%, GLP1R ag -4%, HEK293 tox 2%, GLP-1R inv ag inconclusive, DRD3 agonist -44 and D3 antag -98*.
Screening COC(c1ccccc1)c1nnc(CCC(=O)N(C)CCOc2ccccc2)o1 (configuration not stated) returned GLP1R ag 6%, HEK293 tox 11%, GLP-1R inv ag inconclusive, DRD3 agonist 5 and D3 antag -1.
O=C(CSc1nnc2c(n1)[nH]c1ccc(F)cc12)Nc1ccccc1F was read as ClpP mod 0%, GLP1R ag -5%, HEK293 tox -14%, GLP-1R inv ag 8%, DRD3 agonist 2 and D3 antag -11.
CCC1CCc2nc3sc(C(=O)Nc4ccc(C)cc4)c(N)c3cc2C1 (configuration not stated) was read as ClpP mod inconclusive, HEK293 tox 8%, GLP-1R inv ag 12% and DRD3 agonist -1.
`CCCCn1c(=NC(C)=O)c(C#N)cc2c(=O)n3cccc(C)c3nc21` gave GLP1R ag 0%, HEK293 tox 108%, GLP-1R inv ag 32%, DRD3 agonist 1 and D3 antag -13.
`O=C(O)c1ccccc1C(=O)N1CCN(Cc2ccc3c(c2)OCO3)CC1` gave ClpP mod -2%, GLP1R ag 0%, HEK293 tox -2%, GLP-1R inv ag -5%, DRD3 agonist -2 and D3 antag -2.
`COc1cc(/C=N/NC(N)=S)ccc1OC(=O)c1ccc(C)cc1` gave ClpP mod 4%, GLP1R ag 1%, HEK293 tox inconclusive, GLP-1R inv ag inconclusive, DRD3 agonist -7 and D3 antag inconclusive.
For CN1CCN(C(=O)c2cc3c(c(-c4cccc(Br)c4)n2)[C@H](CCO)N(S(=O)C(C)(C)C)C3)CC1 (some centres not stated) the results were ClpP mod -2%, GLP1R ag -2%, HEK293 tox -3%, GLP-1R inv ag 19%, DRD3 agonist -14 and D3 antag -50*.
O=C(N/N=C/c1ccccn1)c1cc(-c2ccc(Cl)cc2)nc2ccccc12 was read as ClpP mod 0%, GLP1R ag 3%, HEK293 tox inconclusive, GLP-1R inv ag inconclusive, DRD3 agonist -26 and D3 antag -67*.
Screening CC1(C(=O)NS(=O)(=O)c2cccc(OC(F)F)c2)CCN1C(=O)CC(c1ccccc1)c1ccccc1 (configuration not stated) returned ClpP mod 2%, GLP1R ag -7%, HEK293 tox -2%, GLP-1R inv ag -30%, DRD3 agonist 5 and D3 antag 5.
Screening CCCNC(=O)c1ccc2c(=O)c(O)c(C)[nH]c2c1 returned ClpP mod -7%, GLP1R ag -4%, HEK293 tox 5%, GLP-1R inv ag 1%, DRD3 agonist 33* and D3 antag 21.
For CCOC(=O)CC(=O)CSc1nc2ccsc2c(=O)n1Cc1ccccc1 the results were ClpP mod -3%, HEK293 tox 15%, GLP-1R inv ag 15% and DRD3 agonist -5.
CN1CCN(c2ccc(NC(=O)c3ccc4ccccc4c3)cc2)CC1 was read as GLP1R ag 1%, HEK293 tox 64%, GLP-1R inv ag 2µM*, DRD3 agonist -19 and D3 antag inconclusive.
`CC1=NN(c2ccccc2)C(=O)/C1=C\C=C1\N(C)c2ccccc2C1(C)C` gave ClpP mod 2%, GLP1R ag -1%, HEK293 tox -11%, GLP-1R inv ag 11µM*, DRD3 agonist -4 and D3 antag -23.
`CN1CCc2c(c3ccccc3n2Cc2ccccc2)C1` gave ClpP mod -10%, GLP1R ag 4%, HEK293 tox -29%, GLP-1R inv ag inconclusive, DRD3 agonist -94 and D3 antag -91*!.
`COc1cccc(C(=O)Nc2ccccc2-c2ccccc2)c1` gave ClpP mod -7%, GLP1R ag 2%, HEK293 tox 21%, GLP-1R inv ag inconclusive, DRD3 agonist -3 and D3 antag 9.
CCOCC(O)CNc1ccccc1 (configuration not stated) was read as ClpP mod 0%, GLP1R ag 10%, HEK293 tox 1%, GLP-1R inv ag 0%, DRD3 agonist -9 and D3 antag -11.
`CC(C)Cc1ccc(S(=O)(=O)Nc2cc3c(cc2N2CCOCC2)n(C)c(=O)c(=O)n3C)cc1` gave ClpP mod -4%, HEK293 tox -3%, GLP-1R inv ag 17% and DRD3 agonist 0.

Screening results as filed in PubChem.
